Data from PubChem BioAssay AID1376 (SRMLSC, 2008).
Among all 220,000 compounds or so, about 530 (0.24%) were called active. No stated cut-off is given here; in the data, active means inhibition above about 13%; inconclusive means no clear call, values can overlap the other calls; inactive means below that. The list comes from a sample in which actives are over-represented; it also holds similar structures and randomly drawn compounds. Entries with a potency or affinity are not part of this list.

target: Bifunctional protein GlmU (Mycobacterium tuberculosis (strain ATCC 25618 / H37Rv)) (UniProt P9WMN3); experiment: inhibition of mycobacterial GlmU enzyme – biochemical, glucosamine-1-phosphate acetyltransferase (AID 1376);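 further: 0% = complete reaction with vehicle and 100% = reaction without substrate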; conditions: M. tuberculosis GlmU acetyltransferase enzyme assay; hits give high values;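 tested at 30 µM in the primary screen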
Sequence (P9WMN3 whole entry, looked up): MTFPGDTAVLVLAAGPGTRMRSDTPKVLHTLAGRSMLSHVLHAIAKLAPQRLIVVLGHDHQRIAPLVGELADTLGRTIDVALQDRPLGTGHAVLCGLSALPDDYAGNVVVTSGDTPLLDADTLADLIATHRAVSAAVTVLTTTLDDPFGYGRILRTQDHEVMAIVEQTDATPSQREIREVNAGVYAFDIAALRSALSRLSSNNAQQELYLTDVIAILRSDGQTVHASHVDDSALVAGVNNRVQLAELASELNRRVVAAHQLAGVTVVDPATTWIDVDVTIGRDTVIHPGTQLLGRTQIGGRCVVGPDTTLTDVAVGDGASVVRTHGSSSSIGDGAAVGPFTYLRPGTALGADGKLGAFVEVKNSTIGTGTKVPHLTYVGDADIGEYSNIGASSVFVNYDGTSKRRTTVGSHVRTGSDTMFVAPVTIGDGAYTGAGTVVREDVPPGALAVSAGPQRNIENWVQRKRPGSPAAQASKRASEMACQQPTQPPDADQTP

SMILES | inhibition
CC(C)(C)C(=O)COC(=O)c1cccc(NC(=O)c2ccco2)c1 | 3.57% (inactive)
NNC(=O)c1cc2sccc2s1 | 14% (active)
COc1ccc(NC2(C#N)CCCCC2)cc1 | -1.99% (inactive)
CN1C(=O)NC(=O)/C(=C/c2ccc([N+](=O)[O-])s2)C1=O | -1.9% (inactive)
CCC(c1c(C)[nH]oc1=O)c1c(C)[nH]oc1=O | 13.4% (active)
CC(C)CCn1c(=O)c2ccccc2n2c(CN3CCCC3)nnc12 | -3.44% (inactive)
COCCCNc1nc(SCc2ccccc2)nc2sc3c(c12)CCC3 | 12.8% (active)
CC1(C)CC(=O)C(/C=N/c2ccccn2)=C(O)C1 | 0.36% (inactive)
CC(C)=C1C(=O)NN(c2cccc(Cl)c2)C1=O | 3.03% (inactive)
CCOC(=O)C1CCN(c2cc(C)nc3cc(-c4cccc(F)c4)nn23)CC1 | 0.46% (inactive)
CCCCN(CC)CCNC(=O)CN(C)S(=O)(=O)c1ccc2c(c1)c(=O)n(C)c(=O)n2C | 20.9% (active)
O=C(Nc1ccc(Cl)cc1)c1ccc2nsnc2c1 | 4.02% (inactive)
Cn1c(=O)c(C(=O)Nc2ncccc2O)c(O)c2ccccc21 | 2.25% (inactive)
CCNc1oc(-c2ccc(OC)cc2)nc1S(=O)(=O)c1ccc(Br)cc1 | -0.98% (inactive)
S=C1NC2(CCS1)Oc1ccccc1C1CC(c3ccccc3)=NN12 (stereo unspecified) | -6.7% (inactive)
O=C(CCN1C(=O)c2ccccc2C1=O)NC(=S)Nc1ccccc1Cl | -2.84% (inactive)
COc1ccc(/C=C/C(=O)OCC(=O)NC(=O)NC(C)(C)C)cc1 | 1.36% (inactive)
N#Cc1ccc2ccn(CC(=O)NC3CCCCCC3)c2c1 | 6.23% (inactive)
CCCCOC(=O)C1CN(c2ccccc2)N=C1C(C)=O (stereo unspecified) | 3.69% (inactive)

SMILES | inhibition
O=C(NCCCN1CCOCC1)c1sc2cc([N+](=O)[O-])ccc2c1Cl | 12.9% (active)
COc1cc(N=c2ssnc2Cl)cc(OC)c1OC | 14.1% (active)
Cc1cccc(NC(=S)NCc2cccn2C)c1 | 4.86% (inactive)
Oc1ccc(/C=N/N(Cc2ccccc2)c2ccccc2)c(O)c1O | 13.5% (active)
CC(C)CCN1CCN(CC#Cc2ccccc2)CC1CCO (stereo unspecified) | -6.43% (inactive)
COc1ccccc1NC(=O)CCC(=O)N(Cc1ccc(OC)c(OC)c1)c1nccs1 | -2.21% (inactive)
COc1cc(/C=C2\SC(c3ccc(C)cc3)=NC2=O)cc(OC)c1O | 5.86% (inactive)
CCOc1ccc(NC2CCN(C(C)=O)CC2)cc1 | 4.14% (inactive)
CCN(CC)S(=O)(=O)c1ccc(OC)c(NC(=O)c2ccc([N+](=O)[O-])cc2)c1 | -2.82% (inactive)
NC(=O)c1ccc(-n2nnnc2Oc2ccc(Br)cc2)cc1 | -0.77% (inactive)
CCCC(=O)NNc1cc(=O)c2c(=O)n(C)c(=O)n(C)c2[nH]1 | -0.71% (inactive)
O=C(O)c1ccc2c3c(cccc13)C(=O)N(c1ccccc1)C2=O | 5.53% (inactive)
O=C(O)c1cc(S(=O)(=O)Nc2ccc(N3CCCCC3)cc2)ccc1Cl | 14.1% (active)
CCCCC(=O)c1c(O)c2ccccc2oc1=O | 0.58% (inactive)
CCOC(=O)c1cnc(-n2nc(C)cc2C)nc1Oc1ccccc1F | -3.61% (inactive)
CC(C)S(=O)(=O)C/C(N)=N/OS(=O)(=O)c1ccc(Cl)cc1 | 0.64% (inactive)
COc1cc2c(cc1NS(=O)(=O)N1CCCC1)oc1ccccc12 | 1.9% (inactive)
Cc1[nH]ccc(=O)c1OCc1c(Cl)cccc1Cl | -3.63% (inactive)
Cc1cnc(C)c(N2CCC(C(=O)NC(C)c3cccs3)CC2)n1 (stereo unspecified) | 13.1% (active)

SMILES | inhibition
COc1ccc(/C=N/NC(=O)CCN2CCCCC2c2cccnc2)cc1Cn1cc([N+](=O)[O-])cn1 (stereo unspecified) | 12.8% (active)
Nc1nonc1C(=O)N/N=C/c1ccc(-c2ccc(Cl)c(C(=O)O)c2)o1 | 5.31% (inactive)
CCc1ccc(C(=O)N/N=C/c2cccc3ccccc23)nc1 | -1.08% (inactive)
OCC1(CCc2ccccc2)CCN(Cc2c(F)ccc(F)c2F)CC1 | 3.84% (inactive)
Cn1c(=N)n(CC(=O)c2ccccc2)c2ccccc21 | 3.23% (inactive)
CC1CC(C)CN(C(=O)Cn2c(=O)n(CCCCC(=O)NCc3ccco3)c(=O)c3ccccc32)C1 (stereo unspecified) | 4.18% (inactive)
CCOc1ccc(N2C(=O)C(Cl)=C(Nc3ccccc3O)C2=O)cc1 | 7.85% (inactive)
CC1=NN(c2ccccc2)C(=O)/C1=C/c1c(O)[nH]c(=S)[nH]c1=O | -4.55% (inactive)
CCCNc1nc(C)nc2c1cnn2CCc1ccccc1 | 1.42% (inactive)
CN1CCN(c2nc3ccccc3c(=O)n2-c2ccccc2)CC1 | 2.07% (inactive)
O=c1cc(O)c2ccc(O)cc2o1 | 4.26% (inactive)
Cn1c(=O)c2c(ncn2CC(O)CNc2cccc(Cl)c2)n(C)c1=O (stereo unspecified) | -0.25% (inactive)
O=C(O)c1ccccc1-c1ccccc1C(=O)Nc1cccc(Br)c1 | 0.35% (inactive)
O=C1c2ccccc2CC1(Cc1ccccc1)Cc1ccccc1 | -4.43% (inactive)
N#C/C(=C\c1ccco1)c1nc2ccccc2s1 | 7.35% (inactive)
CCCOc1ccc(C2NC(=O)NC2=O)cc1 (stereo unspecified) | 1.13% (inactive)
O=C(Nc1ncc(Cc2cccc(C(F)(F)F)c2)s1)c1ccc(-c2cccc([N+](=O)[O-])c2)o1 | -6.86% (inactive)
O=C(CSc1nnc(-c2ccc(OC(F)F)cc2)o1)NCc1cccs1 | -1.34% (inactive)
